Source: PubChem BioAssay
Hits are enriched below; roughly 7.1% of the tested compounds scored in any of these assays.
ATXN2 expr inh = reduces ATXN2 reporter expression in HEK-293 cells. hit rate 0.72% among 360,000. Potency, µM (top dose mostly 57 µM), inactives show top-dose activity change, negative = inhibition, hits mostly inhibitors. HEK-293 ATXN2-luciferase reporter, luminescence, 24 h; further: potency means the concentration at half of the fitted maximal effect; on the % scale 0 is the no-effect control and ±100 the full control effect; nearly all actives have a fitted effect of over 55% in size
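qHTS (up to 57 uM final) was run with 24 h compound exposure of reporter cells at 37 °C. Each well was multiplexed: SteadyGlo luminescence measured ATXN2-luciferase expression after a fluorogenic Gly-Phe-AFC viability readout (25 uM final).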
ATXN viability = reduces viability in counter-screen for ATXN expression inhibitors | AID 651635 | S2 cells (HEK-293 line with an ATXN2-luciferase reporter) viability, CellTiter-Fluor protease fluorescence, 24 h | hit rate 0.49% among 400,000 | Potency, µM (titrated, usually from 56.7 µM), most hits filed as cytotoxic; further: potency means the concentration at half of the fitted maximal effect; nearly all actives have a fitted effect of over 40% in size
SW480 rerep = induces DNA re-replication in SW480 colon adenocarcinoma cells. hit rate 1.8% among 340,000. Potency, µM (top dose mostly 46.1 µM), inactives show top-dose re-replication activation, actives largely listed as activators. SW480 DNA re-replication, Hoechst DNA content imaging, 48 h; further: potency means the concentration at half of the fitted maximal effect; % of control where 0% means no effect; nearly all actives have a fitted effect of over 55% in size
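Image-based DNA-content assay: after two days of treatment, nuclei were labelled with the DNA dye Hoechst and imaged, and hits were compounds raising the count of nuclei showing high fluorescence intensity.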
PINK1 expr mod = modulators of PINK1 expression. PINK1 immunofluorescence, high-content cytometry, 24 h. hit rate 0.2% among 410,000. Potency, µM (top dose mostly 76.6 µM), without a hit: at the top dose activation (PINK1 increase), most hits filed as activators; active means well fitted activation curve with a large enough effect; inconclusive means small, poorly fitted or top-dose-only effect; cell line not stated here; further: potency means the concentration at half of the fitted maximal effect; % of control where 0% means no effect; nearly all actives have a fitted effect of over 65% in size
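PINK1 protein, normally rapidly degraded, was detected by immunofluorescence after 24 hour compound treatment of a stable cell line. Titration data (5 concentrations) came from laser-scanning cytometry, with CCCP-treated wells as controls.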
MCF10A rerep = induces DNA re-replication in MCF 10a normal breast cells | AID 624296 | MCF 10A DNA re-replication, Hoechst nuclear intensity, 48 h | Potency, µM (series often up to 46.1 µM), for the others: at the top dose activity, positive = re-replication, most hits filed as activators | hit rate 2.9% among 350,000; further: potency means the concentration at half of the fitted maximal effect; % of control where 0% means no effect; nearly all actives have a fitted effect of over 50% in size
IL-1B inflam inh = inhibitors of inflammasome signaling (IL-1 beta secretion) | activity change, % at 57.5 µM | hit rate 4.7% among 360,000 | THP-1 LPS/ATP IL-1B secretion, AlphaLISA, 16 h; hits give low values; in the data active means activity change below about -50%; inconclusive means mostly about -30% to -49%; further: on the % scale 0 is the no-effect control and ±100 the full control effect
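THP-1 cells pretreated 1 hr with compounds (up to 57.5 uM final), then stimulated with LPS (250 ng/mL final) plus ATP (1.25 mM final); secreted IL-1B measured by AlphaLISA after 16 hr, decreased signal indicating inhibition.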
* = called active by the depositor; i = inactive; ? = inconclusive; / = no result given; ! = not confirmed by another sample; [ ] = another dose, or the depositor's remark. Unless noted, the call rests on the fitted dose curve; in most records, active means well fitted curve in the direction sought with a large enough effect; inconclusive means small, poorly fitted or top-dose-only effect, or another doubt; inactive means no such curve, though single readings can be large; an effect the other way counts as inactive or inconclusive.

SMILES | ATXN2 expr inh | ATXN viability | SW480 rerep | PINK1 expr mod | MCF10A rerep | IL-1B inflam inh
CC(=O)C1=C(O)C2(C)c3c(O)c(C)c(O)c(C(C)=O)c3OC2CC1=O (stereo not given) | / | i | / | ? | / | -3
CC(C)CNC(=O)c1c(N)n(Cc2ccco2)c2nc3ccccc3nc12 | ? | / | 21µM* | 2% | 6.5µM* | -73*
CSCCC(c1nnnn1Cc1ccccc1)N1CCC(n2c(=O)[nH]c3ccccc32)CC1 (stereo not given) | ? | 14µM* | / | 0% | / | -22
CCCCCN1C(=O)c2ccccc2[C@@]2(C(=O)OCC)Cc3cc(Cl)ccc3[C@@H]12 | ? | ? | / | -1% | / | -50*
CN1CCC(O)(c2cccs2)C(C(=O)c2cccs2)C1 (stereo not given) | 19% | i | 19% | 1% | ? | -94*
COc1ccc(NC(=O)c2cn(CCC#N)nc2-c2ccc(OC)c(OC)c2)cc1 | -7% | i | -43% | 2% | 6.5µM* | 7
C[C@@H]1CNC(=O)c2c(C(=O)Nc3cccc(Cl)c3)ncn21 | -12% | ? | / | 0% | / | ?
COC(=O)C1=C(c2ccc(-c3ccccc3)c(F)c2)C[C@@H]2CC[C@H]1N2C(=O)NC1Cc2ccccc2C1 | -22% | i | 3.7µM* | 1% | -44% | -6
CCN(CC)c1ccc(CNCCc2ccccc2F)cc1 | -24% | ? | 7% | 7% | ? | -92*
O=C1NC(=O)C(=Cc2ccc(-c3ccc(F)cc3O)o2)C(=O)N1 | ? | i | ? | 7% | ? | -77*
O=C1C=C2C=C[C@H]3C[C@]2(O1)[C@@H]1CCCCN13 | 5% | i | 24% | 12% | ? | -21
CCOP(=O)(OCC)C(O)c1cccnc1 (stereo not given) | 4% | i | -131% | -1% | -6% | 4
CC(N)C(=O)NC1C2C(=C(O)CC(O)C2O)C(=O)OC1(C)C(Cl)Cl (stereo not given) | 1.5µM* | ? | ? | -7% | ? | -100*
COc1cc(CC(C)N)cc2c1OCO2 (stereo not given) | -11%[116 µM] | i | / | / | / | /
Cc1ccc2c(c1)C1CN(C)CCC1N2C(=O)c1cn(-c2ccccc2)nc1-c1ccccc1 (stereo not given) | -11% | ? | ? | -2% | 21µM* | ?
O=S(c1ccccc1)c1ccccc1 | -12% | i | -3% | -1% | -22% | -14
C=C1[C@@H](C)[C@H]2[C@H](Cc3ccccc3)NC(=O)[C@]23OC(=O)/C=C/[C@H](O)CCC[C@@H](C)C/C=C/[C@H]3[C@@H]1O | -10% | i | 5.8µM* | ? | ? | 35
CCC(C(N)=O)N1CCCC1=O (stereo not given) | 5% | i | -2% | / | -3% | /
CC(C)(C)c1ccc(O)cc1 | -5% | i | 0% | / | -2% | /
CC(C)(C)c1ccc(/C=C2\Oc3cc(OC(=O)N4CCOCC4)ccc3C2=O)cc1 | -27% | ? | ? | 20% | 15µM* | -77*
O=c1[nH]c(O)c(N=Nc2ccc(SC(F)F)cc2)c(=O)[nH]1 | -3% | ? | 1% | 0% | -4% | -27
COCc1c(C(=O)N2CCC(c3ccccc3)CC2)cnn1-c1nccc(-c2cc(C)sc2C)n1 | / | ? | / | -1% | / | /
